The text below walks through data of PubChem BioAssay (NCI).

Compounds without any hit were thinned out: in the full panel of roughly 83,000, 20% have a hit.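 A percent growth of 40 corresponds to 60% growth inhibition; 0 means no net growth; -100 means all cells died. Active threshold: below 10.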 A number with no mark means an inactive call.

The test has as its system KM12 colon. Kind of test: NCI-60 one-dose screen, 48 h (100 = growth as untreated, 0 = no growth, -100 = all killed). Conditions: 10 µM unless noted.
With `COc1cc(-c2nc3cc(Cl)c(Cl)cc3[nH]2)ccc1OCC(=O)N=Nc1c(O)[nH]c2ccc([N+](=O)[O-])cc12`, the growth is 103%.

For the compound `CCOC(=O)c1cc2c(=O)oc3ccccc3c2oc1=O`, the growth was 110%.

Take `c1cc2[nH]ncc2cc1-c1nc2ccc3[nH]ncc3c2c2c1CCCC2`: the growth is 13.2%. As for `Cc1cccc2c1NC(=O)C2(c1ccc(O)cc1)c1ccc(O)cc1`, the growth is 60.1%. Turning to `CCOC(=O)C(=Cc1cccc(Cl)c1)C(=O)OCC`, the growth is 18%.
